Measured values reported in PubChem BioAssay (NCI).
Compounds without any hit were thinned out: in the full panel of roughly 83,000, 20% have a hit.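 Results are percent growth after 48 hours of single-concentration exposure. 100 means growth as in untreated cells, lower positive values show inhibition; negative values down to -100 show cell death.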 Unmarked numbers belong to inactive results. Active and inactive are the calls of the source. The calls were made as follows: active = growth percent below 10; inactive = the rest.

What follows are compounds tested on 786-0 renal (assay: NCI-60 one-dose screen, 48 h (100 = growth as untreated, 0 = no growth, -100 = all killed)). Settings: 10 µM unless noted.
In the case of `CC(C)CSc1nc(-c2ccc(F)cc2)c(C#N)c(N2CCCCC2)n1`, the growth is reported as 90.8%. In the case of `Cc1ccc(C(=O)Nc2ccc(CN3CCN(C)CC3)c(C(F)(F)F)c2)cc1C#Cc1cnc(N)c2ccc(C#N)cc12`, the growth is reported as -25% (active). Work on `CCCCCN1CCN(C(CC(=O)c2ccccc2)C(=O)c2ccccc2)CC1` (stereo unspecified) yielded a growth of 102%. `COc1ccc2cc(C(C)C(=O)Nc3ccc(S(=O)(=O)Nc4cc(C)on4)cc3)ccc2c1` (stereo unspecified) gave a growth of 102%. `CN1CCN(Cc2ccc(NC(=O)c3ccc(C#Cc4c(N)ncc5ccc(F)cc45)cc3)cc2C(F)(F)F)CC1` was tested, and the growth was -56.6% (active). `CSC1=Nc2c(c(C)c(-c3ccccc3)n2CCCCl)C2=NC(=O)CN12` showed a growth of 77.9%. `Cc1ncc(C(=O)Nc2ccc(CN3CCN(C)CC3)c(C(F)(F)F)c2)cc1C#Cc1cnc(NC2CC2)c2ncccc12` was tested, and the growth was -85.2% (active). In the case of `Oc1ccc([S+](c2ccc(O)cc2)c2ccc(O)cc2)cc1`, the growth is reported as 106%. In the case of `Oc1ccc2ccccc2c1/C=N\Nc1ccccn1`, the growth is reported as -29.3% (active). `CCCNC(=O)Oc1ccc(/C(=C(/CC)Cc2ccccc2)c2ccc(OCCN(CC)CC)cc2)cc1` showed a growth of 80.7%.

These compounds were tested on COLO 205 colon in the same assay as above. Settings: 10 µM unless noted.
With `Cc1cc(CSc2ccc(Cl)cc2)ccc1N` the growth was 107%. For `CC(=O)C(CO)C(=O)Nc1ccccc1` (stereo unspecified), the growth was 99.5%. `Cc1nc2ccccc2c(=O)n1-c1cccc(OCc2cn(-c3cccc(O)c3)nn2)c1` showed a growth of 122%. Compound `CCCCCCCCCCN1CC2CCCCC2C1` (stereo unspecified) has a growth of 61%. In the case of `CCCCN(CCC)CCCCCCCCCCN1CCCc2ccccc21`, the growth is reported as 91.7%. For `O=C1C(Cl)=C(Nc2ccc(Nc3ccccc3)c(NC3=C(Cl)C(=O)c4ccccc4C3=O)c2)C(=O)c2ccccc21`, the growth was -15.6% (active). Work on `O=C(/C=C\c1ccc(NCc2ccc(C(=O)O)cc2)cc1)CCl` yielded a growth of 78.6%. Compound `CC1(C)NC(=S)NC1=O` has a growth of 108%. Compound `COc1ccc(-c2nc(N)n(C(=S)Nc3ccccc3)n2)cc1` has a growth of 105%. With `O=C(O)c1ccc(-c2nn(-c3ccc(C(=O)O)cc3)cc2CNc2ccc(Br)cc2)cc1` the growth was 108%. Compound `CCS(=O)(=O)N[C@@H]1O[C@H](COC(C)=O)C(OC(C)=O)[C@H](OC(C)=O)C1OC(C)=O` (stereo partly specified) has a growth of 113%. For `CCC(C)(C)c1ccc(OCCCCCCN2CCN(c3ccc(C)c(Cl)c3)CC2)cc1`, the growth was 91.4%. With `COc1ccc(-c2nc(SCC(C)C)nc(Nc3ccc(C(=O)O)cc3)c2C#N)cc1` the growth was 89.7%. In the case of `CCCCCCCCCCCCCCCCC(=O)O.CCCCCCCCCCCCCCCCCC(=O)O.CCCCCCCCCCCCCCCCCC(=O)O.CCCCCCCCCCCCCCCCCC(=O)O.CCCCCCCCCCCCCCCCCC(=O)O.CO[CH-]OC12COC1CC(O)C1(C)C(O)C(OC(C)O)C3=C(C)C(OC(=O)C(O)C([NH-])c4ccccc4)CC(O)(C(OC(=O)c4ccccc4)C21)C3(C)C.[Cu+].[Zn].[Zn].[Zn].[Zn].[Zn]` (stereo unspecified), the growth is reported as 14.7%. `O=C1c2cc([N+](=O)[O-])ccc2-c2cc(Cl)c(NC(=O)C(F)(F)F)cc21` gave a growth of 95.9%. `CCCNC(=O)Oc1ccc(/C(=C(/C)Cc2ccc(OC)cc2)c2ccc(OCCN3CCCCC3)cc2)cc1` showed a growth of 79%. With `CC(=O)CCS(=O)c1ccccc1` (stereo unspecified) the growth was 124%. Compound `N#CC1=C(N2CCOCC2)NC2c3ccccc3Sc3ccccc3N2C1=N` (stereo unspecified) has a growth of 96.8%. For `N#Cc1ccc(NC2c3ccccc3CC2O)cc1` (stereo unspecified), the growth was 108%. For `CC([C@H]1CCC2C3CCC4C[C@@H](N)CC[C@]4(C)C3CC[C@@]21C)N(C)C` (stereo partly specified), the growth was 6.07% (active). For `CCN(CC)c1ccc2nc3ccc(N=Nc4ccc(O)cc4)cc3[n+](-c3ccccc3)c2c1`, the growth was -6.39% (active). `CC(C)CSc1nc(-c2ccc(F)cc2)c(C#N)c(N2CCCCC2)n1` gave a growth of 96.2%. Compound `CCCCCN1CCN(C(CC(=O)c2ccccc2)C(=O)c2ccccc2)CC1` (stereo unspecified) has a growth of 55.1%. `COc1ccc2cc(C(C)C(=O)Nc3ccc(S(=O)(=O)Nc4cc(C)on4)cc3)ccc2c1` (stereo unspecified) was tested, and the growth was 115%. Compound `CSC1=Nc2c(c(C)c(-c3ccccc3)n2CCCCl)C2=NC(=O)CN12` has a growth of 79.1%. In the case of `Oc1ccc([S+](c2ccc(O)cc2)c2ccc(O)cc2)cc1`, the growth is reported as 102%. Work on `Oc1ccc2ccccc2c1/C=N\Nc1ccccn1` yielded a growth of 91%. In the case of `CCCNC(=O)Oc1ccc(/C(=C(/CC)Cc2ccccc2)c2ccc(OCCN(CC)CC)cc2)cc1`, the growth is reported as -49% (active).

The compounds below were run on DU-145 prostate in the same assay as above. Settings: 10 µM unless noted.
For `Cc1cc(CSc2ccc(Cl)cc2)ccc1N`, the growth was 88.5%. With `CC(=O)C(CO)C(=O)Nc1ccccc1` (stereo unspecified) the growth was 112%. `Cc1nc2ccccc2c(=O)n1-c1cccc(OCc2cn(-c3cccc(O)c3)nn2)c1` showed a growth of 100%. With `CCCCCCCCCCN1CC2CCCCC2C1` (stereo unspecified) the growth was 69%. Compound `CCCCN(CCC)CCCCCCCCCCN1CCCc2ccccc21` has a growth of 77.1%. With `C/C=C(/C)C(=O)OC1C=C(CO)C(=O)C(OC(=O)/C(C)=C\C)C1C(C)C` (stereo unspecified) the growth was -90.9% (active). `O=C1C(Cl)=C(Nc2ccc(Nc3ccccc3)c(NC3=C(Cl)C(=O)c4ccccc4C3=O)c2)C(=O)c2ccccc21` gave a growth of 104%. `CN1CCN(Cc2ccc(NC(=O)c3cncc(C#Cc4c(N)ncc5ccc(F)cc45)c3)cc2C(F)(F)F)CC1` showed a growth of 46.2%. Work on `COc1cccc(CNC(=O)c2cccc(C3CC(=O)c4c(cc(OC)c(OC)c4OC)O3)c2)c1` (stereo unspecified) yielded a growth of 101%. `COC(=O)C1CC(=O)N(C(=O)Nc2ccc(Cl)cc2Cl)C1` (stereo unspecified) gave a growth of 114%. `O=C(/C=C\c1ccc(NCc2ccc(C(=O)O)cc2)cc1)CCl` was tested, and the growth was 112%. With `CC1(C)NC(=S)NC1=O` the growth was 116%. With `Cc1ccc(C(=O)Nc2ccc(CN3CCN(C)CC3)c(C(F)(F)F)c2)cc1C#Cc1cncc2ncccc12` the growth was -88.1% (active). `COc1ccc(-c2nc(N)n(C(=S)Nc3ccccc3)n2)cc1` gave a growth of 108%. `O=C(O)c1ccc(-c2nn(-c3ccc(C(=O)O)cc3)cc2CNc2ccc(Br)cc2)cc1` gave a growth of 102%. Work on `CCS(=O)(=O)N[C@@H]1O[C@H](COC(C)=O)C(OC(C)=O)[C@H](OC(C)=O)C1OC(C)=O` (stereo partly specified) yielded a growth of 105%. Work on `CCC(C)(C)c1ccc(OCCCCCCN2CCN(c3ccc(C)c(Cl)c3)CC2)cc1` yielded a growth of 86%. With `Cc1ncc(C(=O)Nc2ccc(CN3CCN(C)CC3)c(C(F)(F)F)c2)cc1C#Cc1c(N)ncc2ccccc12` the growth was -87.8% (active). In the case of `COc1ccc2cnc(N)c(C#Cc3cc(C(=O)Nc4ccc(CN5CCN(C)CC5)c(C(F)(F)F)c4)cnc3C)c2c1`, the growth is reported as 64%. Work on `COc1ccc(-c2nc(SCC(C)C)nc(Nc3ccc(C(=O)O)cc3)c2C#N)cc1` yielded a growth of 88.7%. `O=C1c2cc([N+](=O)[O-])ccc2-c2cc(Cl)c(NC(=O)C(F)(F)F)cc21` was tested, and the growth was 112%. With `CCCNC(=O)Oc1ccc(/C(=C(/C)Cc2ccc(OC)cc2)c2ccc(OCCN3CCCCC3)cc2)cc1` the growth was 97%. `CC(=O)CCS(=O)c1ccccc1` (stereo unspecified) showed a growth of 103%. Compound `N#CC1=C(N2CCOCC2)NC2c3ccccc3Sc3ccccc3N2C1=N` (stereo unspecified) has a growth of 98.4%. In the case of `CC(C)(C)OC(=O)N1C/C(=C\c2ccccc2)C(=O)/C(=C/c2ccccc2)C1`, the growth is reported as 112%. With `N#Cc1ccc(NC2c3ccccc3CC2O)cc1` (stereo unspecified) the growth was 110%. With `CC([C@H]1CCC2C3CCC4C[C@@H](N)CC[C@]4(C)C3CC[C@@]21C)N(C)C` (stereo partly specified) the growth was 88.7%. For `CCN(CC)c1ccc2nc3ccc(N=Nc4ccc(O)cc4)cc3[n+](-c3ccccc3)c2c1`, the growth was 82.1%. In the case of `CC(C)CSc1nc(-c2ccc(F)cc2)c(C#N)c(N2CCCCC2)n1`, the growth is reported as 94.1%. `Cc1ccc(C(=O)Nc2ccc(CN3CCN(C)CC3)c(C(F)(F)F)c2)cc1C#Cc1cnc(N)c2ccc(C#N)cc12` gave a growth of 43.1%. For `CCCCCN1CCN(C(CC(=O)c2ccccc2)C(=O)c2ccccc2)CC1` (stereo unspecified), the growth was 69.1%. `COc1ccc2cc(C(C)C(=O)Nc3ccc(S(=O)(=O)Nc4cc(C)on4)cc3)ccc2c1` (stereo unspecified) gave a growth of 115%. With `CN1CCN(Cc2ccc(NC(=O)c3ccc(C#Cc4c(N)ncc5ccc(F)cc45)cc3)cc2C(F)(F)F)CC1` the growth was -46.5% (active). `CSC1=Nc2c(c(C)c(-c3ccccc3)n2CCCCl)C2=NC(=O)CN12` showed a growth of 94.8%. For `Cc1ncc(C(=O)Nc2ccc(CN3CCN(C)CC3)c(C(F)(F)F)c2)cc1C#Cc1cnc(NC2CC2)c2ncccc12`, the growth was -83.1% (active). `Oc1ccc([S+](c2ccc(O)cc2)c2ccc(O)cc2)cc1` was tested, and the growth was 120%. `Oc1ccc2ccccc2c1/C=N\Nc1ccccn1` was tested, and the growth was 4.84% (active). With `CCCNC(=O)Oc1ccc(/C(=C(/CC)Cc2ccccc2)c2ccc(OCCN(CC)CC)cc2)cc1` the growth was 86.1%.
